Experimental findings from ChEMBL document CHEMBL3433997, “St. Jude Leishmania screening dataset” (2016) are described below.

What all share (assay type): functional
Assay [1] concerns the target Solute carrier family 2, facilitated glucose transporter member 1 (Homo sapiens) (UniProt P11166). Put plainly: ST_JUDE_LEISH: Cytotoxicity at 2uM final concentration against transgenic Leishmania Mexicana promastigotes LmGLUT1 that are glucose transport deficient and complemented with the human glucose transporter GLUT1. Activity is measured by DNA content using SYBR green in vitro.

Assay [2] concerns the target Hexose transporter 1 (Plasmodium falciparum) (UniProt O97467). Put plainly: ST_JUDE_LEISH: Cytotoxicity at 2uM final concentration against transgenic Leishmania Mexicana promastigotes LmPfHT that are glucose transport deficient and complemented with the Plasmodium falciparum hexose transporter. Activity is measured by DNA content using SYBR green in vitro.
The target of assay [3] is Glucose transporter (Leishmania mexicana) (UniProt O61059). Put plainly: ST_JUDE_LEISH: Cytotoxicity at 2uM final concentration against transgenic Leishmania Mexicana promastigotes LmGT2 that are glucose transport deficient and complemented with the L. Mexicana glucose transporter 2. Activity is measured by DNA content using SYBR green in vitro.

Solute carrier family 2, facilitated glucose transporter member 1 (Homo sapiens), sequence (P11166 whole entry): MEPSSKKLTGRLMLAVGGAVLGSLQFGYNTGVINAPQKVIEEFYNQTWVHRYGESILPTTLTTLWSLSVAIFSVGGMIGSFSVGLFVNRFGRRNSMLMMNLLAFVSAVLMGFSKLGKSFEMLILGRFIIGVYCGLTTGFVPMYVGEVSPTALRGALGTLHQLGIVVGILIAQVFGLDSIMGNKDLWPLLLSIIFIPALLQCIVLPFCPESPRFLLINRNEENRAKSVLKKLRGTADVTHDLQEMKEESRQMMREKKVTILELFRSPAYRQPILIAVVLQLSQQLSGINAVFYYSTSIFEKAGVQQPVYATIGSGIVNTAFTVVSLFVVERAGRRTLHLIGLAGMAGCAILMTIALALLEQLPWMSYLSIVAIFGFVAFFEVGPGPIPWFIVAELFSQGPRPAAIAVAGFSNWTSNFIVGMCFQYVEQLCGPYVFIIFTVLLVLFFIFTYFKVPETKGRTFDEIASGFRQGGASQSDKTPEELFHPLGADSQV

As usually defined, the inhibition is the relative decrease from the control value, in per cent. As to `O=C(Nc1ccsc1C(=O)NC1CCCCC1)c1ccc(F)cc1`, the inhibition in assay [1] was 0.07%; in assay [2], -1.32%; in assay [3], -0.45%.
As to `COc1ccc(-c2ccc(NC(=O)c3cccc(C#N)c3)cc2)cc1CN1CCC(O)CC1`, the inhibition was -0.68% in assay [1], -0.84% in assay [2] and 2.05% in assay [3].
As for `Cc1ccc(Nc2nccc(N(C)c3ccc4c(c3)nc(NC(=O)Cc3ccc(Cl)c(Cl)c3)n4C)n2)cc1S(N)(=O)=O`, the inhibition in assay [1] is 6.81%; in assay [2], 11.6%; in assay [3] it was 5.64%.
As for `COc1ccc(NC(=O)c2ccc(NC(=O)c3ccc(Cl)cc3)cc2)cc1N1CCN(C)CC1`, the results for the inhibition in assay [1], in assay [2] and in assay [3] were 4.33%, 4.66% and 3.5%, respectively.
As to `CS(=O)(=O)NCCCNCc1ccc(-c2cccc(-c3nc4cc(F)ccc4[nH]3)c2)cc1`, the inhibition in assay [1] was -2.11%; in assay [2], 0.22%; in assay [3] it was -0.29%.
As for `CCCCCCN1CCCN(Cc2ccc(C(=O)Nc3ccc(C(C)C)cc3)cc2)CC1`, the inhibition in assay [1] was determined as 5.84%; in assay [2] it was 7.26%; in assay [3], 4.28%.
On to `COc1ccc(CCN(C)CCCCNC(=O)c2ccc(NC(=O)c3ccc(Cl)cc3)cc2)c(OC)c1`, for which the inhibition in assay [1] stood at 1.64%; in assay [2], 2.15%; in assay [3], 2.45%.
Turning to `CN1CCN(CCCN(Cc2ccc(-c3ccc(CNCc4ccc5c(c4)OCO5)cc3)cc2)C(=O)Nc2ccccc2)CC1`, the figures for the inhibition in assay [1], in assay [2] and in assay [3] were 11.6%, 13.7% and 11%, respectively.
`O=[N+]([O-])c1cccc(/C=N/Nc2ccnc3ccc(C(F)(F)F)cc23)c1`: the inhibition in assay [1] was 4.51%; in assay [2], 2.45%; in assay [3] it was 0.3%.
Consider `O=C(NCCc1ccccc1)c1cc(-c2cccnc2)cnc1NCC1CC1`, for which the figures for the inhibition in assay [1], in assay [2] and in assay [3] were 3.62%, 6.01% and 1.98%, respectively.
For `c1ccc(Oc2ccc(Nc3ccnc4cc(-c5csc(CN6CCCCC6)n5)ccc34)cc2)nc1`, the inhibition in assay [1] is 0.24%; in assay [2], 1.27%; in assay [3], 0.89%.
In the case of `COc1cc(NCC(CN)Cc2ccc3c(c2)OCO3)nc2ccccc12` (centres undefined), the inhibition in assay [1] worked out at 4.7%; in assay [2], 3.95%; in assay [3], 5.88%.
Take `Cc1cc(NCCC(=O)Nc2ccccc2)nc(NCCc2cccnc2)n1`: the inhibition in assay [1] stood at 0.51%; in assay [2] it was 2.33%; in assay [3], 1.5%.
For `COCCCN=C(S)NN=C(C)c1ccccn1`, the inhibition in assay [1] is 0.61%; in assay [2], -0.03%; in assay [3], 0%.
The corresponding values for `CCc1ccc(C2CCN(CCCCNC(=O)c3ccc(-c4ccc(Cl)cc4)cc3)CC2)c(O)c1` are 0.23%, 2.44% and 2.8%.
The corresponding values for `Cc1cc(CN2CC[C@H](NC(=O)c3ccc(Cl)c(Cl)c3)C2)ccc1OCCN1CCCC1` are -1.05%, 1.81% and -2.1%.
In the case of `O=C(O)c1ccc(-c2cnc3ccc(NC4CCC(O)CC4)nn23)cc1` (centres undefined), the inhibition is 0.42% in assay [1], 0.39% in assay [2] and -0.34% in assay [3].
For the molecule `O=C(Nc1cc(C(F)(F)F)cc(C(F)(F)F)c1)c1cccc([N+](=O)[O-])c1`, the inhibition in assay [1] was 3.73%; in assay [2] it was 4.66%; in assay [3] it was 2.84%.
The corresponding values for `Cn1cnnc1Sc1ccc(CN2CCOc3ccc(C4=CCCCC4)cc3C2)o1` are 0.65%, 1.97% and 1%.
Consider `CC(=O)Nc1ncc(C(=O)Nc2ccc(-c3cccc(-c4nc5cc(F)ccc5[nH]4)c3)cc2)s1`, for which the inhibition in assay [1] worked out at 6.62%; in assay [2], 7%; in assay [3], 6.95%.
In the case of `Cc1[nH]c(C)c(C(F)(F)F)c(=O)c1-c1ccc(Oc2ccc(OC(F)(F)F)cc2)cc1`, the inhibition in assay [1] amounted to 2.24%; in assay [2], 2.31%; in assay [3], 0.52%.
As for `Cc1ccc(NC(=O)N2CCC(n3c(-c4ccccc4)nc4cccnc43)CC2)cc1F`, the inhibition stood at 6.53% in assay [1], 7.11% in assay [2] and 5.43% in assay [3].
As for `Oc1cc2c(cc1CN1CCN(Cc3cccs3)CC1)CCC2`, the inhibition in assay [1] is 0.97%; in assay [2], -0.33%; in assay [3], 2.76%.
As for `CCCCCCCN1CC[C@@H](CCCc2ccnc3ccc(OCCCCNC(N)=O)cc23)[C@@H](CC)C1`, the figures for the inhibition in assay [1], in assay [2] and in assay [3] were 2.24%, 4.54% and 2.79%, respectively.
In the case of `COc1ccc(-c2nc(NC(=O)Cc3cccc(OC)c3)sc2C)cc1`, the inhibition in assay [1] is 0.19%; in assay [2] it was 0.46%; in assay [3], 3.16%.
On to `Nc1cccc(CNCc2cccc(-c3csc(-c4nc5ccccc5[nH]4)c3)c2)c1`, for which the inhibition stood at 2.32% in assay [1], 2.29% in assay [2] and 1.68% in assay [3].
The corresponding values for `O=C(Nc1ccc(C(=O)Oc2ccc3ccccc3c2)cc1)N[C@@H](Cc1ccc(O)cc1)C(=O)NC1CCN(Cc2ccc(O)cc2)C1` (some centres undefined) are 0.75%, -0.55% and -2.23%.
As to `CN(C)CCNC(=O)c1cccc(-c2cnc3ccc(NCc4ccc(Cl)c(Cl)c4)nn23)c1`, the inhibition in assay [1] is 8.3%; in assay [2], 8.99%; in assay [3], 7.6%.
With `O=C(NCCCN1CCC(N2CCCCC2)CC1)C1=Cc2cc(Br)ccc2OC1`, the figures for the inhibition in assay [1], in assay [2] and in assay [3] were 1.4%, 2.63% and 0.26%, respectively.
In the case of `CCc1nnc2sc(-c3cccc(NC(=O)c4ccc(OC)c(Cl)c4)c3)nn12`, the inhibition in assay [1] worked out at 1.05%; in assay [2] it was 2.45%; in assay [3] it was 3.88%.
In the case of `CN1CCCC1CCNCc1cccc(-c2cnc(N(C)C3CCCCC3)nc2)c1` (centres undefined), the inhibition in assay [1] came to 102%; in assay [2] it was 102%; in assay [3] it was 101%.
As for `O=C(Nc1ccc(I)cc1)Nc1ccc(Cn2ncc(N3CCCNCC3)c(Cl)c2=O)cc1`, the inhibition in assay [1] is -2.09%; in assay [2] it was -3.01%; in assay [3], 0.24%.
The corresponding values for `O=S(=O)(NCCN1CCCC1)c1ccc(-c2ccc(CNCc3ccc(F)cc3)cc2)cc1` are 7.2%, 6.71% and 4.15%.
